We go through 27 compounds from PubChem BioAssay (NCATS).

Results filed as inconclusive are left out. The source made the active and inactive calls. Calls follow the shape of the dose curve; as a rule, active = well fitted inhibition curve with a large enough effect; inconclusive = small, poorly fitted or top-dose-only effect; inactive = flat fitted curve, though single readings scatter.

The assay deals with CRL-7250. The experiment in a line: qHTS assay to identify novel small-molecules to repurpose for Merkel cell carcinoma treatment (AID 1296009). Also: nearly all actives have a fitted effect of over 60% in size. Particulars: MCC and control cell lines, CellTiter-Glo viability, 72 h; series mostly up to 92 µM; activity change, negative = cytotoxicity: at the top concentration. An outline of the steps: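 Cells were treated for 72 hr at 37 degree celsius with compounds in 8- or 11-point dose response. Viability was read by CellTiter-Glo luminescence, normalized to no-cell (cytotoxicity) and DMSO controls.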
Regarding `COc1cc2ncnc(Nc3cccc(O)c3)c2cc1OC`, the outcome was inactive. With `N[C@@H](CCNCc1ccc(Cl)cc1)C(=O)N1CCCCC1` the entry was “inactive”; with `O=C1COc2nccc(-c3ccccc3F)c2CN1Cc1cc(C(F)(F)F)cc(C(F)(F)F)c1`, “inactive”.

On to `C=C(C)[C@@H]1CC[C@](C)(O)[C@@H](OC(=O)c2ccccc2)C1`, for which the compound was classed as inactive. Regarding `OC[C@H]1O[C@@H](O[C@H]2[C@H](OCCc3ccccc3)O[C@H](CO)[C@@H](O)[C@@H]2O)[C@H](O)[C@@H](O)[C@@H]1O`, the “outcome” value is “inactive [at 17.4 µM]”. With `COc1ccc(NC(=O)C2C[C@H](C)CC[C@H]2C(C)C)cc1` (some centres not stated) the entry was “inactive”; with `CCOC(=O)CSc1nc2c(sc3ccccc32)c(=O)n1CCCN1CCCC1`, “inactive”. Next, `CC1(C)CC[C@]2(C(=O)O)CC[C@]3(C)C(=CCC4[C@@]5(C)CC[C@H](O)C(C)(C)C5CC[C@]43C)C2C1` (some centres not stated): “inactive [at 17.4 µM]”. For `CC/C=C\CC1C(=O)C=CC1(CCCCC1CCC(=O)O1)OC(C)=O` (configuration not stated), the call was inactive. With `C=CC(C)(O)CC/C=C(/C)C(=O)OC1C(OC2OCC(OC3OC(CO)C(O)C(O)C3O)C(OC3OCC(O)C(OC4OC(C)C(O)C(O)C4O)C3O)C2O)COC(OC(=O)C23CCC(C)(C)CC2C2=CCC4C5(C)CCC(OC6OC(CO)C(OC7OC(CO)C(O)C(OC8OCC(O)C(O)C8O)C7O)C(O)C6O)C(C)(C)C5CCC4(C)C2(C)CC3O)C1O` (configuration not stated) the entry was “inactive [at 4.96 µM]”.

Regarding `CC(=O)OC1CC(C(C)(C)O)OC2CCC3(C)OC4=C(C(=O)C=C5C(C)C(OC(C)=O)C6(C)C(C)OC546)C(O)C3C12C` (configuration not stated), the “outcome” value was “inactive [at 17.4 µM]”. Next, `CC(C)c1cc2c(c(O)c1O[C@@H]1O[C@H](CO)[C@@H](O)[C@H](O)[C@H]1O)CC1(O)CCC(O)C(C)(C)C1CC2` (some centres not stated): “inactive [at 17.4 µM]”; `COC1CC(=O)C23C(=O)NC(CC(C)C)C2C(C)C(C)=CC3/C=C(\C)CCC1O` (configuration not stated): “inactive [at 17.4 µM]”; `O=[N+]([O-])c1ccc(Oc2ccc3c(c2)CCC(c2ccccc2)O3)nc1` (configuration not stated): “inactive”. Next, `C=C1CC23CC1CCC2C12OC(=O)C(C)(CCC1O)C2C3C(=O)O` (configuration not stated): “inactive”; `NCCOCCOCCNC(=O)Cc1ccc(Nc2nc(NCc3ccc(F)cc3)nc(NCC3CCCCC3)n2)cc1`: “inactive”; `CC(=O)c1c(O)cc2cccc3c2c1CC(C)(O)O3` (configuration not stated): “inactive”. With `CC(O)(CC(=O)O)CC(=O)OCc1ccc(O[C@@H]2O[C@H](CO)[C@@H](O)[C@H](O)[C@H]2O)cc1` (some centres not stated) the entry was “inactive [at 17.4 µM]”; with `CCNC(=O)[C@@H]1CCCN1C(=O)[C@H](CCCN=C(N)N)NC(=O)[C@H](CC(C)C)NC(=O)[C@@H](C)NC(=O)[C@H](Cc1ccc(O)cc1)NC(=O)[C@H](CO)NC(=O)[C@H](Cc1c[nH]c2ccccc12)NC(=O)[C@H](Cc1cnc[nH]1)NC(=O)[C@@H]1CCC(=O)N1`, “inactive [at 17.4 µM]”.

As for `NS(=O)(=O)c1ccc(NC(=O)Nc2ccc(F)cc2)cc1`, the call was inactive. Next, `CC(C)S(=O)(=O)N[C@H]1CCOC[C@@H]1c1ccc(-c2ccc(C#N)s2)cc1`: “inactive”; `C=CC1(C)C=C2C(O)CC3C(C)(C(=O)O)CCCC3(C)C2CC1` (configuration not stated): “inactive”.

Take `CC(C)c1ccc(NC(=O)Cn2cnc3c2c(=O)n(C)c(=O)n3C)cc1`: the call was inactive. Next, `COc1cc(C2Oc3c(OC)cc(/C=C/C(=O)OC[C@H]4O[C@@H](OC(C)(C)C(=O)O)[C@H](O)[C@@H](O)[C@@H]4O)cc3C2CO)ccc1O` (some centres not stated): “inactive [at 17.4 µM]”; `CC(=O)c1ccc(O[C@@H]2O[C@H](CO[C@@H]3OC[C@@H](O)[C@H](O)[C@H]3O)[C@@H](O)[C@H](O)[C@H]2O)cc1`: “inactive [at 17.4 µM]”; `CC(=O)OCC1(O)CCC2C(COC3OC(CO)C(O)C(O)C3OC(=O)/C=C/c3ccc(O)cc3)=COC(OC(=O)CC(C)C)C21` (configuration not stated): “inactive [at 17.4 µM]”.

As to `Cc1[nH]cnc1C1CCN(c2nc3cccc4c3n2CCC4=O)CC1`, the result was inactive.
